# Reference: PubChem BioAssay AID588800 (Johns Hopkins Ion Channel Center, 2011)
# A number with no mark means an inactive call.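 The calls were made as follows: active = peak inhibition of the KCNQ2 potassium channel above 30% at some tested dose, plus a fitted dose response curve; inactive = no inhibition at any dose, or no curve.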
# Target: Potassium voltage-gated channel subfamily KQT member 2 (Rattus norvegicus) (UniProt O88943)
# Assay: blockade of KCNQ2 thallium flux – cell-based, FluxOR thallium flux, CRC set 2, selectivity assay for KCNK9 inhibitor project, SAR follow-up (AID 588800)
# Conditions: KCNQ2-expressing cells; series mostly up to 30 µM; thallium flux ratio, lower = inhibition: at the top concentration
# Potassium voltage-gated channel subfamily KQT member 2 (Rattus norvegicus), sequence (O88943 whole entry, looked up): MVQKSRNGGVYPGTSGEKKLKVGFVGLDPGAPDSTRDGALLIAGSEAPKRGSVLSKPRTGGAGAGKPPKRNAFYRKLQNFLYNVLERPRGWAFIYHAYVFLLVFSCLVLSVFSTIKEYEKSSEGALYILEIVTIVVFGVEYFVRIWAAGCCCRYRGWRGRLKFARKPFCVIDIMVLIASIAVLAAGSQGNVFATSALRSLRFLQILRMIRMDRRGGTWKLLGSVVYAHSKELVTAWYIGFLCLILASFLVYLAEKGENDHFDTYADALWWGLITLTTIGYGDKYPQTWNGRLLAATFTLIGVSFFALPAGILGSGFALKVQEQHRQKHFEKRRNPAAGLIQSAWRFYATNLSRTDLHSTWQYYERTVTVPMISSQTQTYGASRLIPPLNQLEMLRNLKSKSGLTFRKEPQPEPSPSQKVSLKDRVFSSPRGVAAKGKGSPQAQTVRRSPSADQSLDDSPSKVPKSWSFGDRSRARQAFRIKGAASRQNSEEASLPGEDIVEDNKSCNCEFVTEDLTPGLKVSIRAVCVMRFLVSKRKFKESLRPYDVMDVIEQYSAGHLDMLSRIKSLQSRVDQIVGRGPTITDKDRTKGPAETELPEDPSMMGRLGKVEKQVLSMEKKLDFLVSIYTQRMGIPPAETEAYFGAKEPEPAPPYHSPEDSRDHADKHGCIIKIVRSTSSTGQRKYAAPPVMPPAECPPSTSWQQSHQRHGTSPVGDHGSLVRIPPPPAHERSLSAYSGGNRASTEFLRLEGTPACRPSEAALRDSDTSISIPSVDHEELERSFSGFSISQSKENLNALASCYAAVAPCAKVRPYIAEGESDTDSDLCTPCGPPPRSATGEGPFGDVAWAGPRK
row,SMILES,"thallium flux ratio, lower = inhibition"
1,COc1ccc(C(=O)Nc2cccc(NC(=O)c3cccc(C)c3)c2)cc1,0.179
2,COc1ccccc1C(=O)Nc1cccc(NC(=O)c2cccc(C)c2)c1,0.189
3,CCOc1ccccc1NC(=O)c1cccc(NC(=O)CC2CCCCC2)c1,0.163
4,Cc1cccc(C(=O)Nc2cccc(NC(=O)C3CCCCC3)c2)c1,0.167
5,CCOc1ccccc1NC(=O)c1cccc(NC(=O)c2ccc(C(F)(F)F)cc2)c1,0.195
6,Cc1cccc(C(=O)Nc2cccc(NC(=O)c3ccncc3)c2)c1,0.163
7,CCOc1ccccc1NC(=O)c1cccc(C(=O)NC2CCCC2)c1,0.179
8,COc1ccccc1-c1n[nH]c(=S)n1C(C)C1CC2CCC1C2 (stereo not drawn),0.173
9,CC(C1CC2CCC1C2)n1c(-c2ccccc2)n[nH]c1=S (stereo not drawn),0.203
10,COc1cccc(C(=O)Nc2cccc(NC(=O)c3cccc(C)c3)c2)c1,0.169
11,CCOc1ccccc1NC(=O)c1cccc(NC(=O)C2CCCO2)c1 (stereo not drawn),0.195
12,CCOc1ccccc1NC(=O)c1cccc(NC(=O)c2cccc(C(F)(F)F)c2)c1,0.173
13,CCOc1ccccc1C(=O)Nc1cccc(NC(=O)C2CCCC2)c1,0.144
14,Cc1cccc(C(=O)Nc2cccc(NC(=O)c3ccc(C(C)(C)C)cc3)c2)c1,0.244
15,CC(C)(C)c1ccc(C(=O)Nc2cccc(NC(=O)c3ccccc3)c2)cc1,0.169
16,COc1cccc(OC)c1C(=O)Nc1cccc(NC(=O)c2cccc(C)c2)c1,0.164
17,S=c1[nH]nc(-c2ccco2)n1CC1CCCCC1,0.16
18,Cc1ccc(-c2n[nH]c(=S)n2C(C)C2CC3CCC2C3)cc1 (stereo not drawn),0.174
